Measurements taken from PubChem BioAssay AID881 (National Center for Advancing Translational Sciences (NCATS), 2007).
Hit rate of the full screen: of about 110,000 compounds, about 610 (0.55%) were called active. Roughly 3% stayed inconclusive and do not appear here. The sample as a whole holds a higher share of actives than the screen did. A number with no mark means an inactive call. Calls come from the whole dose curve; as a rule, active = well fitted inhibition curve with a large enough effect; inconclusive = small, poorly fitted or top-dose-only effect; inactive = no such curve, though single readings can be large or run the other way.

The compounds below were run against Polyunsaturated fatty acid lipoxygenase ALOX15B (Homo sapiens) (UniProt O15296) (assay: qHTS Assay for Inhibitors of 15-hLO-2 (15-human lipoxygenase 2)). Conditions: purified 15hLO-2, xylenol orange hydroperoxide absorbance; series mostly up to 57.1 µM; activity change, negative = inhibition: at the top concentration.
Source text: Assay Overview: NIH Molecular Libraries Screening Centers Network [MLSCN] NIH Chemical Genomics Center [NCGC] MLSCN Grant: MH081283-01A1 PI Name: Holman, T.R., University of California, Santa Cruz Human lipoxygenase 15hLO-2 is a member of the closely related lipoxygenase family of enzymes which catalyze the site-specific oxidation of arachidonic acid to various hormone precursor molecules and as such is a candidate for drug development in a variety of disease areas, such as cancer and inflammation. Inhibition of 15hLO-2 activity was screened by utilizing arachidonic acid as a substrate. The extent of hydroperoxide product formation was measured by a secondary chromogenic reaction in which xylenol orange (XO, Sigma-Aldrich, cat. number 39,818-7) reacts with the ferric ions produced from the reaction between the hydroperoxide and ferrous ions. The Fe(III)-XO complex is characterized with red-shifted absorbance at 560 nm. A purified preparation of human 15hLO-2 was supplied by Professor Ted Holman, University of California, Santa Cruz.
Assay Protocol: Buffer: 25 mM Hepes pH 7.5, 0.01% Triton X-100. Reagents/Controls: Buffer in columns 3 and 4 as negative control (no enzyme). Substrate solution: 45 uM arachidonic acid (Sigma-Aldrich, St. Louis, MO) final concentration dispensed throughout the plate. Enzyme: 50 nM 15hLO-2 final concentration in columns 1, 2, 5-48. Column 1 is neutral (100% activity). Column 2 contained pin-transferred titration of NDGA (nordihidroguaiaretic acid, Sigma-Aldrich, N 5023, top concentration 10 mM in DMSO, then 1:2 dilution in duplicate). (Dilution factor: 23 nL into 4 uL.) Chromogenic detection reagent (divalent iron/xylenol orange, Fe-XO): 200 uM xylenol orange plus 300 uM ferrous ammonium sulfate prepared freshly in 50 mM sulfuric acid. Assay Steps: Three uL of enzyme were dispensed to 1536-well Greiner black clear bottom plates. Compounds and controls (23 nL) were transferred via Kalypsys PinTool. The plates were incubated for 15 min at room temperature, and then 1 uL of substrate solution was added to start the reaction. After room temperature incubation for 90 minutes, 4 uL of Fe-XO solution was added to each well followed by a short spin (1000 rpm, 15 sec) and the plates were then incubated for 30 min. The absorbance at 405 and 573 nm were measured using ViewLux (Perkin-Elmer) High-throughput CCD imager and absorbance protocol settings. The 573-to-405 absorbance ratio was used to compute reaction progress.
% is set by controls: 0 for no effect and ±100 for the full control effect; potency is the fitted concentration of half-maximal effect.
Note: nearly all actives have a fitted effect of over 60% in size.

Polyunsaturated fatty acid lipoxygenase ALOX15B (Homo sapiens), sequence (O15296 whole entry, looked up): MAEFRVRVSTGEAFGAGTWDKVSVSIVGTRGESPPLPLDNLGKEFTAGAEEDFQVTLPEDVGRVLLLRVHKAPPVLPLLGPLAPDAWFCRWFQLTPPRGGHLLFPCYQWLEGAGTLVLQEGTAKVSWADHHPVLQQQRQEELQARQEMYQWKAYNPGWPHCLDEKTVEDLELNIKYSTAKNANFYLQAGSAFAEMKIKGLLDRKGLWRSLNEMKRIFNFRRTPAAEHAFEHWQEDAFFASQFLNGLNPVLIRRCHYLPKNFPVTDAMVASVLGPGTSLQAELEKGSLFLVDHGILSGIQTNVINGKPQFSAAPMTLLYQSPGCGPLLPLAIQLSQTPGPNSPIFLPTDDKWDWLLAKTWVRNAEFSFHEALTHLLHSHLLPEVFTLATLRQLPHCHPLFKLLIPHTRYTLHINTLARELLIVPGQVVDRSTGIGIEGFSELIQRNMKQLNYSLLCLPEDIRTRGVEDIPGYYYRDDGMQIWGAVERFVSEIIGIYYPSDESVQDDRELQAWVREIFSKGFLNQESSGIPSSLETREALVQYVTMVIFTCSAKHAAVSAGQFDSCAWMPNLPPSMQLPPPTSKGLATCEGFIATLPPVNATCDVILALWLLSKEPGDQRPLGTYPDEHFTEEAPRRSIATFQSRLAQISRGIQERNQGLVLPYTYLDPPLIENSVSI

Structure (SMILES) | activity change, negative = inhibition | Potency
COC(=O)c1cc(NC(=O)CC2C(=O)NCCN2C(=O)c2ccc(F)cc2)cc(C(=O)OC)c1 (stereo not drawn) | -1.66% | –
FC(F)(F)c1cnc(Oc2ccccc2-c2nnc(-c3ccc(Cl)cc3)o2)c(Cl)c1 | -0.426% | –
O=C(O)c1cc2ccccc2c(=O)s1 | 1.13% | –
Cc1cc(N/C=C\C(=O)c2ccc(Cl)c(Cl)c2)no1 | -13.7% | –
O=S1(=O)CCN(Cc2ccccc2Cl)CC1 | -0.814% | –
CC(=O)N1C(=O)C2(Nc3ccccc3N2)c2ccccc21 | 3.55% | –
O=C(CN1C(=O)C2C3C=CC(C3)C2C1=O)Nc1nc(-c2ccccn2)cs1 (stereo not drawn) | 24.9% | –
COc1ccc(Oc2c(Cl)cnn(-c3ccccc3)c2=O)cc1 | -7.51% | –
COc1cccc(-c2cc(=O)c3cc(NC(=O)c4ccc(C)cc4)ccc3[nH]2)c1 | -28.3% [at 0.0915 µM] | –
COC(=O)c1ccccc1NC(=O)CN(Cc1ccc(Cl)cc1)S(C)(=O)=O | 7.94% | –
Cn1c(SCC(=O)NC2CCCCC2)nnc1-c1cc2ccccc2o1 | 6.06% | –
O=C1CSC2=NCN(c3ccccc3)CN12 | 1.46% | –
COc1cccc(N=c2oc3c(C)ncc(CO)c3cc2C(N)=O)c1 | -13.3% | –
C=CCNC(=S)NNc1ncnc2sc3c(c12)CC(C)(C)OC3 | -29% | –
Cc1ccc(CC2(O)CCN(CCOc3ccc(O)cc3)CC2)cc1 | 15.1% [at 0.0915 µM] | –
Cc1ccc(-n2c(SCC(=O)NCc3ccc4c(c3)OCO4)nnc2-c2cccnc2)c(C)c1 | -2.26% | –
Cc1ccccc1OCC(=O)NCC(=O)OCC(=O)c1ccc2ccccc2c1 | 5.04% | –
Cc1cccc(-n2cnc(C(=O)Nc3cccnc3)c2)n1 | 3.31% | –
NS(=O)(=O)c1ccc(CCNC(=O)Nc2ccc(Cl)cc2)cc1 | -0.0198% | –
COc1ccc(-c2nnc(SC(=O)N3c4ccccc4Sc4ccccc43)o2)cc1 | – | 10 µM (active)
CCOC(=O)c1c(NC(C)=O)sc2c(O)c(Br)ccc12 | -25.8% | –
O=C(c1cccc(N2CCCC2=O)c1)N1CCOCC1 | -6.64% | –
COc1ccc(OC(C)C(=O)Nc2cccnc2)cc1 (stereo not drawn) | 4.53% | –

Structure (SMILES) | activity change, negative = inhibition | Potency
C#CCN(N(C)c1ncc(C(F)(F)F)cc1Cl)S(=O)(=O)c1ccc2ccccc2c1 | -5.59% | –
CSCc1cc(N(C)C)nc(SCc2ccc(Cl)cc2Cl)n1 | 17.6% | –
COc1ccc([N+](=O)[O-])cc1N(CC(O)Cn1nnc2ccccc21)S(=O)(=O)c1ccc(C)cc1 (stereo not drawn) | -1.66% | –
Cc1ccc(S(=O)(=O)N2CCC(=O)N([C@H](COCc3ccccc3)Cc3ccccc3)CC2)cc1 | 6.39% [at 0.0915 µM] | –
CCN(CC)CCn1c(=S)[nH]c2ncccc2c1=O | 1.31% | –
Cc1ccc(-c2csc(NC(=O)c3cccs3)n2)cc1 | 27.2% | –
COCC(C)NC(=O)c1ccc(-n2nc(C(F)(F)F)cc2-c2cccs2)cc1 (stereo not drawn) | 4.55% | –
CCOC(=O)C1=C(C)c2ccccc2OC1(C)C(=O)OCC (stereo not drawn) | 0.734% [at 0.0915 µM] | –
Cc1nnc(NC(=O)CCCOc2ccccc2)s1 | -12.9% | –
Cn1ccs/c1=N\S(=O)(=O)c1ccc(C(C)(C)C)cc1 | -3.71% | –
O=C(CSCc1ccc(Cl)cc1)N1CCCCC1 | 1.73% | –
OCCN(Cc1ccccc1)Cc1ccc(Cl)cc1 | -6.06% | –
Cc1ccc(NC2(C#N)C(=O)Nc3ccccc32)cc1 (stereo not drawn) | -9.55% | –
CCn1c(O)c2ccc(C(=O)N=NC(=O)c3cccnc3)cc2c1O | 1.39% | –
CCCCOC(=O)Nc1sc2nc(C)cc(C)c2c1-n1cccc1 | -6.45% | –
COc1cccc(OC)c1C(=O)Nc1ccc(N2CCCCC2)cc1 | 3.88% | –
CCCSc1nsc(N)n1 | -13% | –
COc1ccc(C)cc1NC(=O)CCS(=O)(=O)c1cccc2nonc12 | -1.24% | –
O=C(OC1CCCCC1=O)c1cccc(S(=O)(=O)NCc2ccccc2)c1 (stereo not drawn) | -5.34% | –
Cc1ccc(CNC(=O)CCNS(=O)(=O)c2cccc3nonc23)cc1 | -1.56% | –
Cc1ccc(NC(=O)Cn2nc(C)c3ccccc3c2=O)c(C)c1 | -7.07% | –
CCCCNCc1ccc(SC)cc1 | 21.2% | –
C=CC(=O)c1ccc2ccccc2c1 | – | 2 µM (active)

Structure (SMILES) | activity change, negative = inhibition | Potency
Cc1ccc(CNC(=O)CCNC(=O)Cn2ccc3ccccc3c2=O)cc1 | 10.9% | –
Cc1ccc(/C=N/NC(=O)c2sccc2OCc2ccc(F)cc2)cc1 | 6.49% | –
Clc1ccc(-n2nnnc2CN2CCCCC2)cc1Cl | 0.993% [at 11.4 µM] | –
C/C=C1\C2C=C(C)CC1(N)c1ccc(=O)[nH]c1C2 (stereo not drawn) | -9.9% [at 0.0915 µM] | –
Cc1ccc2nc(CC(=O)c3ccc4ccccc4c3)c(=O)[nH]c2c1 | -6.79% [at 11.4 µM] | –
O=C(NCc1ccco1)c1ccc(Cn2c(=O)c3sccc3n(Cc3ccc(F)cc3)c2=O)cc1 | -11.1% | –
O=C(Oc1ccccc1)Oc1ccc2c(c1)oc(=O)c1ccccc12 | -17.5% | –
COc1cc(OC)cc(C(=O)NC(=S)N2CCN(c3ccc(C(F)(F)F)cc3[N+](=O)[O-])CC2)c1 | -13% | –
COc1ccc(-c2c(C)cc3oc(=O)cc(-c4ccccc4)c3c2C)cc1F | -14% [at 0.0915 µM] | –
CCCCCCCCCCCCCCCCO | 14.3% [at 0.0915 µM] | –
COc1ccc(C)cc1N(C)C(=O)c1coc(=O)c2ccccc12 | -9.94% | –
COc1ccccc1N=C(C)C1=C(O)COC1=O | 1.25% | –
CCCc1cc(=O)[nH]c(SCC(=O)c2cc(C)n(CCC)c2C)n1 | -8.86% | –
c1cnc(Nc2nc(-c3ccc4ccccc4c3)cs2)nc1 | -9.83% | –
Brc1ccc(C2=NCCC(c3ccccc3)O2)cc1 (stereo not drawn) | 18.5% [at 0.0915 µM] | –
CC1CCN(c2ccc(S(=O)(=O)Nc3cc(C(=O)O)cc(C(=O)O)c3)cc2[N+](=O)[O-])CC1 | 2.65% | –
Oc1ccc(O)c2c(O)cccc12 | – | 12.6 µM (active)
C[C@@H]1C(c2ccc(F)cc2)=NN(c2ccc(Br)cc2)[C@H]1C(=O)N1CCOC1=O | -11.1% [at 0.0915 µM] | –
CCN1C(=O)/C(=C2/Sc3ccccc3N2CCCS(=O)(=O)O)SC1=S | – | 15.8 µM (active)
CC(C)NC(=O)C(=O)NCCN1CCN(S(=O)(=O)c2ccc(Cl)cc2)CC1 | 8.55% | –
CCCC1NC(=O)NC(C)=C1C(=O)OCC (stereo not drawn) | -5.77% | –
CN(C(=O)CSc1nc(C2CC2)nc2ccccc12)c1nc(-c2ccccc2)cs1 | 2.08% | –
